# Laboratory results from PubChem BioAssay (NCATS).
# Results filed as inconclusive are left out. Entries that show only a call come without a potency. Calls of active or inactive are those of the source. The call rests on the fitted dose curve; in most records, active means well fitted cell-killing curve with a large enough effect; inconclusive means small, poorly fitted or top-dose-only effect, or effect the other way; inactive means no such curve, though single readings can be large or run the other way.
# Test: qHTS assay to identify small molecule inhibitors of chordoma cells - UCH-1 (AID 1259355); further: nearly all actives have a fitted effect of over 55% in size
# Details: UCH-1 chordoma viability, CellTiter-Glo, 48 h, combination, with auranofin plus four topoisomerase inhibitors; series mostly up to 46.1 µM
# From the text: NIH Chemical Genomics Center [NCGC]
# Chordoma is a rare and slow growing tumor that can occur anywhere along the spine, from the base of the skull to the tailbone. Current treatment options for chordoma is surgery and radiation therapy for those who are not candidates for surgery. But chordomas tend to return in the same location or surrounding areas of the original tumor after surgery and/or radiation. Chemotherapy can slow down the progression of the tumor. As chordoma is slow growing, the general cytotoxic agents that kill fast growing cells are ineffective, and some patients have been reported to respond to molecularly targeted drugs.
# NCATS Pharmaceutical Collection (NPC) containing approximately 3000 clinically approved and investigational drugs were used to screen at 15 concentrations in a chordoma cell lines, UCH-1, to identify small molecule compounds that can inhibit chordoma cell growth.
# NCGC Assay Protocol Summary:
# Human chordoma cell line UCH-1 was dispensed at 800 per well in 4uL of culture medium into white solid bottom 1536-well plates (Corning Life Sciences, Corning, NY) using a Multidrop Combi (Thermo Scientific, Waltham, MA) dispenser. The assay plates were incubated at 37 C and 5% CO2 for an overnight, and then 23nL of compounds dissolved in DMSO and positive control were transferred using a Pintool station (Wako, San Diego, CA). Compound treatment was followed by the addition of 1uL of the combination compounds (1uM Auranofin, 500nM each of Camptothecin, Doxorubicin, Rubitecan, and Topotecan) and assay medium to each well of the assay plates using Flying Reagent Dispenser (FRD, Aurora Discovery, San Diego, CA). The assay plates were incubated at 37 C and 5% CO2 for 48hr. Then 5uL of CellTiter-Glo reagent (Promega Corporation, Madison, WI) was added to each well of the assay plates using FRD. After 30min incubation at room temperature, the luminescence signal was quantified using a ViewLux plate reader (PerkinElmer, Shelton, CT).
# Potency means the concentration at half of the fitted maximal effect.
row,SMILES,Potency
1,Clc1ccc(C(Cn2ccnc2)OCc2ccsc2Cl)c(Cl)c1 (stereo not given),inactive
2,Clc1ccc(C(Cn2ccnc2)OCc2c(Cl)cccc2Cl)c(Cl)c1 (stereo not given),inactive
3,Cc1ccc(NC(=O)c2ccc(CN3CCN(C)CC3)cc2)cc1Nc1nccc(-c2cccnc2)n1,inactive
4,Cc1cc(=O)oc2cc(O)ccc12,inactive
5,CNC[C@@H](O)[C@@H](O)[C@H](O)[C@H](O)CO,inactive
6,O=C(CS(=O)Cc1ccco1)NCC=CCOc1cc(CN2CCCCC2)ccn1 (stereo not given),inactive
7,O=C(O)c1cc(=O)c2c(OCC(O)COc3cccc4oc(C(=O)O)cc(=O)c34)cccc2o1,inactive
8,CCN(CC)CCOc1ccc(Cc2ccccc2)cc1,inactive
9,CC(C)c1ccc2oc3nc(N)c(C(=O)O)cc3c(=O)c2c1,inactive
10,COC(=O)C1=C(C)NC(C)=C(C(=O)OC(C)C)C1c1cccc2nonc12 (stereo not given),inactive
11,CN1C(C(=O)Nc2ccccn2)=C(O)c2sccc2S1(=O)=O,inactive
12,Nc1cc(C(Cl)=C(Cl)Cl)c(S(N)(=O)=O)cc1S(N)(=O)=O,inactive
13,CCN(CCO)CCCC(C)Nc1ccnc2cc(Cl)ccc12 (stereo not given),inactive
14,O=c1oc2cc(O)ccc2s1,inactive
15,O=C(NCCO[N+](=O)[O-])c1cccnc1,inactive
16,O=C(OC1C[C@H]2CC[C@@H](C1)[N+]21CCCC1)C(O)(c1ccccc1)c1ccccc1 (stereo not given in full),inactive
17,COCCCOc1ccnc(CS(=O)c2nc3ccccc3[nH]2)c1C (stereo not given),inactive
18,C[C@]12CCC(=O)C=C1CC[C@@H]1[C@H]2[C@@H](O)C[C@@]2(C)[C@H]1CC[C@]2(O)C(=O)CO,inactive
19,COc1c2occc2cc2ccc(=O)oc12,inactive
20,Cc1cccc(C)c1OCC(=O)N[C@@H](Cc1ccccc1)[C@@H](O)C[C@H](Cc1ccccc1)NC(=O)[C@H](C(C)C)N1CCCNC1=O,inactive

row,SMILES,Potency
1,COC(=O)C1=C(C)NC(C)=C(C(=O)OCCCN2CCC(c3ccccc3)(c3ccccc3)CC2)C1c1cccc([N+](=O)[O-])c1 (stereo not given),31.6 µM (active)
2,CN(C)c1ccc(O)c2c1C[C@H]1C[C@H]3[C@H](N(C)C)C(=O)C(C(N)=O)=C(O)[C@@]3(O)C(=O)C1=C2O,inactive
3,Nc1ccn([C@@H]2O[C@H](CO)[C@@H](O)C2O)c(=O)n1 (stereo not given in full),inactive
4,Cc1cc2c(s1)Nc1ccccc1N=C2N1CCN(C)CC1,inactive
5,CC(C)Oc1ccc2c(=O)c(-c3ccccc3)coc2c1,inactive
6,CN(C)C(=O)COC(=O)Cc1ccc(OC(=O)c2ccc(N=C(N)N)cc2)cc1,inactive
7,NS(=O)(=O)c1cc(C(=O)O)c(NCc2ccco2)cc1Cl,inactive
8,Nc1ncn([C@H]2C[C@H](O)[C@@H](CO)O2)c(=O)n1,inactive
9,c1ccc2[nH]c(-c3cscn3)nc2c1,inactive
10,COc1c(O)cc2c(c1O)[C@@H]1O[C@H](CO)[C@@H](O)[C@H](O)[C@H]1OC2=O,inactive
11,CCCCCCCCOc1ccccc1C(=O)Nc1ccc(C(=O)OCC[N+](C)(CC)CC)cc1,inactive
12,O=C(NC(Cc1cc(=O)[nH]c2ccccc12)C(=O)O)c1ccc(Cl)cc1 (stereo not given),inactive
13,CN(C)CCc1c[nH]c2ccc(Cn3cncn3)cc12,inactive
14,Cc1cc2cc3c(C)cc(=O)oc3c(C)c2o1,inactive
15,CC1=C(C)C(=O)C(C(CCCCCC(=O)O)c2ccccc2)=C(C)C1=O (stereo not given),inactive
16,CN(C)c1ccc2nc3ccc(=[N+](C)C)cc-3sc2c1,7.94 µM (active)
17,CCOC(=O)c1c(C)n(C)c2ccc(O)cc12,inactive
18,CCCCCCCCCCCCCCCCCCCCCCO,inactive
19,C=CCc1cc(OC)c(O)c(C(=O)NCCO)c1,inactive
20,CC(S)C(=O)NCC(=O)O (stereo not given),inactive
